Assay [1] deals with TRPC4 beta (transient receptor potential cation channel C4), mouse. Briefly: activators of mouse TRPC4 channel, confirmation, cell-based, Fluo4 calcium, HEK293 TRPC4beta/mu-opioid, duplicates, 10 µM (AID 2426;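 active = fluorescence ratio normalized to control raised more than 50% in primary screen plus both repeat runs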;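 for activation: percent rise of integrated ratio over buffer wells lacking compound which define 0%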). The conditions noted are these: Fluo4 calcium fluorescence, at 10 µM; hits give high values.
Assay [2] deals with transient receptor potential cation channel C4 beta (TRPC4), mouse. As to the kind of experiment: activators of mouse TRPC4 channel, confirmation, cell-based, second round, Fluo4, HEK293 TRPC4beta/mu-opioid, 1 µM (AID 2461;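 active = primary screen active and over 50% activation in each of two duplicate runs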). The conditions noted are these: Fluo4 calcium fluorescence, at 1 µM; hits give high values.
For assay [3], the system named is TRPC4 (transient receptor potential cation channel C4 beta), mouse. As to the kind of experiment: positive allosteric modulators of mouse TRPC4, confirmation, cell-based, second round, Fluo-4, HEK293 TRPC4beta/mu-opioid, 1 µM (AID 2554;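 active = primary screen hit whose fluorescence ratio, in both repeats, exceeds the weak agonist control mean by 3 SD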). As to conditions: DAMGO EC20, Fluo-4 calcium flux, at 1 µM; hits give high values. On the technique in general: Calcium flux is commonly read through the fluorescence of an indicator in the cells.

Assay [4] has as its system TRPC4 beta (transient receptor potential cation channel C4), mouse. As to the kind of experiment: positive allosteric modulators of mouse TRPC4, confirmation, cell-based, Fluo-4, HEK293 TRPC4beta/mu-opioid (AID 2555;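 active = primary screen hit whose calcium fluorescence ratio, in both repeats, exceeds the weak agonist control mean by 3 SD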). The conditions noted are these: DAMGO EC20, Fluo-4 calcium flux, at 10 µM; hits give high values.
The target of assay [5] is Short transient receptor potential channel 4 (Mus musculus) (UniProt Q9QUQ5). As to the kind of experiment: inhibitors of mouse TRPC4 channel, confirmation, cell-based, Fluo4, HEK293 TRPC4beta/mu-opioid (AID 2636;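 active = calcium signal cut by more than 3 SD below the full-agonist control yet still positive, in both repeats and the earlier primary screen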). As to conditions: DAMGO, Fluo4 calcium flux, at 10 µM; hits give high values.
The target is the same in assay [6]. As to the kind of experiment: inhibitors of mouse TRPC4 channel, confirmation, cell-based, second round, Fluo4, HEK293 TRPC4beta/mu-opioid, 1 µM (AID 2637). The conditions noted are these: Fluo4 calcium flux, DAMGO, at 1 µM; hits give high values.
For assay [7] the target is unchanged. As to the kind of experiment: mouse TRPC4 channel activators, dose response, cell-based, HEK293 TRPC4/mu-opioid, Fluo-4 calcium (AID 434937;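 active = primary screen activator hit with a dose response curve and TRPC4 channel activation at any tested dose; inactive = no activation, no dose response, or not a primary hit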).
For assay [8] the target is unchanged. As to the kind of experiment: TRPC4 positive allosteric modulators, dose response, cell-based, HEK293 TRPC4/mu-opioid, Fluo-4 calcium, EC20 DAMGO (AID 434941;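 active = earlier screen potentiator hit that boosts the TRPC4 ion channel at some dose, with a dose response; inactive = no potentiation, no dose response, or not a prior hit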;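 note: calcium entry triggered by an EC20 dose of DAMGO at the co-expressed mu-opioid receptor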).
Assay [9] has the same target. As to the kind of experiment: mouse TRPC4 channel inhibitors, dose response, cell-based, HEK293 TRPC4/mu-opioid, Fluo-4 calcium (AID 434942;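 active = primary screen inhibitor hit that blocks the TRPC4 channel at some tested dose, yielding a dose curve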).
Assay [10] deals with Short transient receptor potential channel 6 (Mus musculus) (UniProt Q61143). Briefly: inhibition of mouse TRPC6 channel, confirmation, selectivity assay for TRPC4 inhibitor project, cell-based, HEK293, membrane potential dye, duplicate (AID 434948;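 active = active in primary screen and both duplicates, each dropping signal beyond three positive-control SD with fluorescence still positive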). As to conditions: HEK293 TRPC6, membrane potential dye fluorescence, at 10 µM, stimulated with maximal-effect acetylcholine; hits give high values.

Assay [11] has the same target. Briefly: activation of mouse TRPC6 channel, confirmation, selectivity assay for TRPC4 activator project, cell-based, HEK293, membrane potential dye, duplicate (AID 434950;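 active = membrane potential signal rise above negative control mean plus 3 SD in both duplicates, also active in the earlier TRPC4 screen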;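 for activation: 0% = buffer only wells and 100% = acetylcholine maximal-effect wells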). As to conditions: HEK293 TRPC6, membrane potential fluorescence, at 10 µM; hits give high values.
Assay [12] has the same target. Briefly: TRPC6 potentiation by TRPC4 potentiator hits, confirmation, selectivity assay for TRPC4 potentiator project, HEK293 cells, membrane potential dye, duplicate (AID 434952;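 active = compound raising the membrane signal above positive-control mean plus 3 SD in both repeats, and a primary screen hit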). The conditions noted are these: HEK293 TRPC6, membrane potential dye fluorescence, at 10 µM, maximal acetylcholine added after compound; hits give high values.
Assay [13] addresses Short transient receptor potential channel 4 (Mus musculus) (UniProt Q9QUQ5). As to the kind of experiment: calcium flux activators in TRPC4/5HT1a cells, counter-screen for TRPC4 activator project, cell-based, second counter screen, HEK293 TRPC4/5HT1a, Fluo-4 (AID 434977;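 active = calcium signal rise above buffer-control mean plus 5 SD in both duplicates, and also a hit in the primary screen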;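 for activation: plate controls were assay buffer for no effect and maximal serotonin response for full effect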). The conditions noted are these: Fluo-4 calcium flux, at 10 µM; hits give high values.
Assay [14] in a line: calcium flux inhibitors in TRPC4/5HT1a cells, confirmation, counter-screen for TRPC4 inhibitor project, cell-based, second counter screen, HEK293 TRPC4/5HT1a, Fluo-4 (AID 434978;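 active = primary screen active whose calcium signal fell more than 3 SD beyond the full-serotonin control mean in both duplicate plates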;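 note: serotonin given first at submaximal then at maximal dose after compound preincubation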). As to conditions: Fluo-4 calcium flux, at 10 µM, serotonin added to trigger calcium flux; hits give high values.
Assay [15] deals with TRPC4 (mouse), co-expressed with 5HT1a in HEK293. As to the kind of experiment: calcium flux potentiators in TRPC4/5HT1a cells, confirmation, counter-screen for TRPC4 potentiator project, cell-based, second counter screen, HEK293 TRPC4/5HT1a, Fluo-4 (AID 434979;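 active = signal rise over 3 SD above mean of control wells given weak agonist, in both repeats and first screen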). The conditions noted are these: Fluo-4 calcium flux, at 10 µM, serotonin added at its EC20 dose; hits give high values.

Assay [16] in a line: calcium flux activation in mu-opioid HEK293 cells, confirmation, counter-screen for TRPC4 activator project, cell-based, HEK293 mu-opioid receptor line (AID 449723;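 active = hit in primary screen, with calcium signal over 5 SD above buffer well mean in both duplicates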;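 note: counter screen cells carry the mu-opioid receptor alone and lack TRPC4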). The conditions noted are these: Fluo-4 calcium fluorescence, at 10 µM; hits give high values.
Assay [17] in a line: calcium flux enhancement in mu-opioid HEK293 cells, confirmation, counter-screen for TRPC4 allosteric potentiator project, cell-based, HEK293 mu-opioid receptor line (AID 449724;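 active = calcium signal rise more than 3 SD above the low-dose agonist control mean, in both duplicate plates and the primary screen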;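 note: HEK293 cells carrying mu-opioid receptor only with no TRPC4 channel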). As to conditions: Fluo-4 calcium flux, at 10 µM, compound added before EC20 DAMGO stimulus; hits give high values.

This is an account of results in PubChem BioAssay.

For some assays here: Potency and affinity values are given separately. Activity calls are given as the source filed them.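 Rule for the calls, unless noted: active = calcium signal ratio cut to more than 3 SD under the fully stimulated control mean yet still positive, in both repeats and the primary screen; inactive = the rest.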

Sequence of Short transient receptor potential channel 6 (Mus musculus) (Q61143 whole entry, looked up): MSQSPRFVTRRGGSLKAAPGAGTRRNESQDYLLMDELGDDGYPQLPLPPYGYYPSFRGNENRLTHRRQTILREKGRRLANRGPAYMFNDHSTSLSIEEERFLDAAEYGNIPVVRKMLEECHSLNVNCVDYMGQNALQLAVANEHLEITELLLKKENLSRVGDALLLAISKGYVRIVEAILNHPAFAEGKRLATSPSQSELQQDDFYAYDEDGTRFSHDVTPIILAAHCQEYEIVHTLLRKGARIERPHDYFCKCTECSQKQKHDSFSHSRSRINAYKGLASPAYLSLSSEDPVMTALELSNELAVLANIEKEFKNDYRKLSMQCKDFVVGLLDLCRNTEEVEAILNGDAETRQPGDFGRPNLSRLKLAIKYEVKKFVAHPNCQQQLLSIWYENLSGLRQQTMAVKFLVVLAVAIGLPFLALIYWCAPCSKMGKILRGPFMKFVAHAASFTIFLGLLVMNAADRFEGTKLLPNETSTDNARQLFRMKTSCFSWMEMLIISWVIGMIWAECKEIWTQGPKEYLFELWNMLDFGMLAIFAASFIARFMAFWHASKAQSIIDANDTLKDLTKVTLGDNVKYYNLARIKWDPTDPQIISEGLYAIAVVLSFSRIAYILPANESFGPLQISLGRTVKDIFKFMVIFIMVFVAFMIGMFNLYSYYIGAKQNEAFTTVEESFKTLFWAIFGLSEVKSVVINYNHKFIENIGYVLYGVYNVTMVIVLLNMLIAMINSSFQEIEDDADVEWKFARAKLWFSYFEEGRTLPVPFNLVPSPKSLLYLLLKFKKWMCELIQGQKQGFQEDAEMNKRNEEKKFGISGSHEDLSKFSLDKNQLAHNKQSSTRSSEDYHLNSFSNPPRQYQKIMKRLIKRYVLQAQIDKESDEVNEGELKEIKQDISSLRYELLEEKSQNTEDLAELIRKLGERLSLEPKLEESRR
Sequence of Short transient receptor potential channel 4 (Mus musculus) (Q9QUQ5 whole entry, looked up): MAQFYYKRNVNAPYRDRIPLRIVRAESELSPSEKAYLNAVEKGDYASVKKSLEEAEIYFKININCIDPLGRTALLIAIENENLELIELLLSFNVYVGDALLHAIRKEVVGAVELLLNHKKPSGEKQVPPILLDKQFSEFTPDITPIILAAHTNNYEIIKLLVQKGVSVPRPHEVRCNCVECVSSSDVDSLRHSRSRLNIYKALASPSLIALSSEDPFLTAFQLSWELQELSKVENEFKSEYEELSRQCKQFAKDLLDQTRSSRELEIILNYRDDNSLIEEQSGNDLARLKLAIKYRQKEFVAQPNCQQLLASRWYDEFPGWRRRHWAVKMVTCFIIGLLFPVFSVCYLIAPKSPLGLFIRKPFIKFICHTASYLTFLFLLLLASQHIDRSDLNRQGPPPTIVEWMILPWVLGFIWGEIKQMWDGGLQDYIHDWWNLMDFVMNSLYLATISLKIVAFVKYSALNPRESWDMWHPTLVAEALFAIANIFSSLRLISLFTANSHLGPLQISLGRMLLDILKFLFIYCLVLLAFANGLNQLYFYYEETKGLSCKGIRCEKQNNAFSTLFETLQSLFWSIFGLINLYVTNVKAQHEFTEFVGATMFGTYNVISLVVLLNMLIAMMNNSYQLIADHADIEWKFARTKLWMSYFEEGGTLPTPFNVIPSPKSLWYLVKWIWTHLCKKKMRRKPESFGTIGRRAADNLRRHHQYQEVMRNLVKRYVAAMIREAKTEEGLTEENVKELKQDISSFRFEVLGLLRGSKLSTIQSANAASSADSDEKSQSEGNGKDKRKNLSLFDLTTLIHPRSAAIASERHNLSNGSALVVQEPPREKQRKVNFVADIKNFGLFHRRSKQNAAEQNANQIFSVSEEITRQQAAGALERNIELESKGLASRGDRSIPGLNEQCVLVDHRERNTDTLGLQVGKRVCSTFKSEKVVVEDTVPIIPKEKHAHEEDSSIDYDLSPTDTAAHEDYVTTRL

In the case of `Cc1ccc(Nc2c(N)c(=O)oc3ccccc23)cc1`, the outcome in [1], in assay [2], in assay [3], in assay [4], in assay [5] and in assay [6] was inactive. Further, the outcome in assay [7], in [8], in [9], in [10], in assay [11] and in assay [12] was inactive. Also, the result in assay [13], in assay [14], in [16] and in assay [17] was inactive. In addition, in [15], the potentiation was 33% (active).
Take `CCOC(=O)C1CCN(c2nc3ccccc3nc2C(C#N)C(=O)OCCOC)CC1` (configuration not stated): the outcome in assay [1], in assay [2], in [3], in [4], in assay [5] and in assay [6] was inactive. The result in assay [7], in [8], in assay [9], in assay [10], in assay [11] and in [12] was inactive. In addition, the result in assay [13], in assay [14], in [15], in [16] and in assay [17] was inactive.
For the molecule `CC(C)CCNC(=O)CCC(=O)NNc1nc2ccccc2c2nc(-c3ccccc3)nn12`, the outcome in assay [1], in assay [2], in [3], in assay [4], in assay [5] and in assay [6] was inactive. The result in assay [7], in [8], in [9], in assay [10], in [11] and in assay [12] was inactive. In addition, the result in [13], in assay [14], in [16] and in assay [17] was inactive. The potentiation in assay [15] was 70.8% (active).
For `Cc1ccccc1-n1c(=O)c2c(n3cnnc13)-c1ccccc1CC21CCCCC1`, the result in assay [1], in assay [2], in [3], in [4], in [5] and in assay [6] was inactive. For the same molecule, the result in [7], in assay [8], in [9], in assay [10], in assay [11] and in assay [12] was inactive. The outcome in assay [13], in assay [14], in [16] and in assay [17] was inactive. The potentiation in assay [15] is 10.5% (active).
Consider `O=C1CC2(CCN(S(=O)(=O)c3ccccc3)CC2)Oc2ccccc21`, for which the outcome in [1], in assay [2], in assay [3], in assay [5], in assay [6] and in [7] was inactive. Further, the outcome in [8], in assay [9], in assay [10], in assay [11], in assay [12] and in assay [13] was inactive. Besides, the result in [14], in assay [16] and in assay [17] was inactive. Moreover, the potentiation in assay [4] is 52% (active); in assay [15], 28.7% (active).
For `CCOC(=O)C1=C(C)N(C)C(=S)NC1c1cccc(Cl)c1Cl` (configuration not stated), the outcome in assay [1], in [2], in [3], in assay [5], in [6] and in [7] was inactive. Also, the outcome in [8], in assay [9], in assay [10], in assay [11], in assay [12] and in [13] was inactive. The result in assay [14], in assay [15], in assay [16] and in [17] was inactive. In [4], the potentiation is 25% (active).
On to `CCOc1ccc(CCNC(=O)c2ccc3c(=O)[nH]c4c(C(=O)NC(C)C)sc(=S)n4c3c2)cc1`, for which the result in [1], in [2], in assay [5], in assay [6], in [7] and in [8] was inactive. Besides, the result in [9], in [10], in assay [11], in assay [12], in assay [13] and in assay [14] was inactive. Moreover, the outcome in assay [16] and in assay [17] was inactive. Also, the potentiation in assay [3] is 9% (active); in [4], 11% (active); in [15] it was 7.91% (active).
Take `Cc1ccc(CS(=O)(=O)CCC(=O)NCCC2=CCCCC2)cc1`: the outcome in assay [1], in assay [2], in assay [4], in [5], in assay [6] and in assay [7] was inactive. Further, the result in assay [8], in assay [9], in assay [10], in assay [11], in assay [12] and in [13] was inactive. Besides, the outcome in assay [14], in [16] and in assay [17] was inactive. The potentiation in assay [3] was 14% (active); in assay [15] it was 18.2% (active).
For the molecule `COC(=O)C1=C(CCc2ccccc2)NC(=O)NC1c1ccc(Cl)cc1` (configuration not stated), the result in [1], in assay [2], in assay [3], in assay [5], in assay [6] and in [7] was inactive. In addition, the result in [8], in [9], in assay [10], in [11], in assay [12] and in [13] was inactive. In addition, the result in assay [14], in [16] and in assay [17] was inactive. In addition, the potentiation in assay [4] was 35% (active); in assay [15], 39.7% (active).
With `CCCCNc1c(-c2ccc(SC(C)CC)c(OC)c2)nc2ccc(C)cn12` (configuration not stated), the outcome in [1], in assay [2], in assay [3], in assay [4], in assay [5] and in assay [6] was inactive. The result in assay [7], in [8], in assay [9], in [10], in assay [11] and in [12] was inactive. In addition, the outcome in assay [13], in assay [14], in assay [15], in assay [16] and in assay [17] was inactive.
Consider `C=CCn1c(SCCN2CCCC2)nc2c([nH]c3ccccc32)c1=O`, for which the outcome in [1], in assay [2], in assay [4], in assay [5], in assay [6] and in [7] was inactive. For the same molecule, the result in [8], in assay [9], in [10], in [11], in assay [12] and in assay [13] was inactive. In addition, the result in [14], in [15], in assay [16] and in assay [17] was inactive. For the same molecule, the potentiation in assay [3] is 21% (active).
For `O=C(N/N=C/c1ccccc1F)NC1CCCCC1`, the values for the activation in assay [1], in assay [11] and in assay [13] were 85% (active), 36.5% (active) and 17.8% (active), respectively. For the same molecule, the result in assay [2], in [5], in assay [6], in assay [7], in [8] and in assay [9] was inactive. The result in assay [10], in assay [12], in assay [14], in [16] and in assay [17] was inactive. In addition, the potentiation in [3] is 12% (active); in assay [4], 77% (active); in assay [15], 107% (active).
Regarding `CC(C)Cc1nc(Cl)c(C#N)c2c1CCCC2`, the outcome in [1], in assay [2], in [3], in assay [4], in assay [5] and in assay [6] was inactive. Also, the result in assay [7], in [8], in assay [9], in [10], in assay [11] and in assay [12] was inactive. The result in assay [13], in [14], in assay [15], in assay [16] and in assay [17] was inactive.
For the molecule `Cc1ccc2[nH]c(C)c(CCN(Cc3cccnc3)C(=S)NC(C)(C)C)c2c1`, the outcome in assay [1], in assay [2], in assay [3], in assay [4], in assay [5] and in assay [6] was inactive. The result in assay [7], in assay [8], in assay [9], in assay [10], in [11] and in assay [12] was inactive. Further, the outcome in assay [13], in assay [14], in assay [15], in assay [16] and in assay [17] was inactive.
On to `Cc1ccnc(NC(=O)COC(=O)C23CC4CC(CC(C4)C2)C3)n1`, for which the result in assay [1], in [2], in [3], in assay [5], in [6] and in assay [7] was inactive. For the same molecule, the result in [8], in assay [9], in assay [10], in [11], in assay [12] and in assay [13] was inactive. For the same molecule, the outcome in assay [14], in assay [16] and in assay [17] was inactive. Further, the potentiation in assay [4] is 128% (active); in assay [15], 104% (active).
In the case of `Cc1cc(C)nc(NNS(=O)(=O)c2ccc(F)c(Cl)c2)n1`, the result in assay [1], in assay [2], in [3], in assay [4], in [5] and in assay [6] was inactive. Further, the result in assay [7], in [8], in assay [9], in assay [10], in assay [11] and in assay [12] was inactive. Moreover, the result in assay [13], in assay [14], in assay [16] and in assay [17] was inactive. For the same molecule, in [15], the potentiation was 6.83% (active).
